# Values joined by “and” are separate entries in the source; they are usually repeats but may differ in a detail not shown here. Equal values may be shown once. Values without a mark were called inactive. Results filed as inconclusive are left out. Where a structure was tested more than once in an assay, its records may differ in their call. Active and inactive are the calls of the source. Unless noted, the call rests on the fitted dose curve; in most records, active means well fitted curve in the direction sought with a large enough effect; inconclusive means small, poorly fitted or top-dose-only effect, or another doubt; inactive means no such curve, though single readings can be large; an effect the other way counts as inactive or inconclusive.
# Legend:
# [1] = system: Tov112D; assay: Primary qHTS to identify gynecologic anti-cancer compounds using libraries of approved drugs and bioactive compounds (AID 1345084); conditions: Gynecologic cancer cell panel viability, ATPlite luminescence, 48 h; series mostly up to 57.5 µM; further: on the % scale 0 is the no-effect control and ±100 the full control effect; nearly all actives have a fitted effect of over 55% in size
# Procedure, shortened: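 Cells, 1,000 per well, were allowed to settle for 16 h at 37 C before compound addition. Five concentrations were tested for 48 h, and viability was read by ATPlite luminescence after 15 min at room temperature.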
# [2] = Drug repurposing screens with cells derived from glioblastoma tumor samples (AID 1345199); conditions: GBM patient neurospheres viability, ATP luminescence, 48 h; further: nearly all actives have a fitted effect of over 40% in size; further: potency means the concentration at half of the fitted maximal effect; on activity, negative = cell killing: on the % scale 0 is the no-effect control and ±100 the full control effect
# Procedure, shortened: (§1)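 Four patient lines of CD133+ GBM neurospheres were screened at several concentrations; hits were retested in those lines plus three slower-growing GBM lines, using 48-hour treatment and ATP-based viability.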
# [3] = system: astro; assay: as above; conditions: viability, ATP luminescence, 48 h; series mostly up to 45.9 µM
# Procedure, shortened: as §1
# [4] = biological target: Nuclear receptor subfamily 1 group I member 2 (Rattus norvegicus) (UniProt Q9R1A7); assay: qHTS assay for small molecule activators of the rat pregnane X receptor (rPXR) signaling pathway (AID 651751; call rule not given here; further: 0% is about no effect); conditions: rPXR reporter cells, luciferase (One-Glo), 24 h
# Sequence of Nuclear receptor subfamily 1 group I member 2 (Rattus norvegicus) (Q9R1A7 whole entry, looked up): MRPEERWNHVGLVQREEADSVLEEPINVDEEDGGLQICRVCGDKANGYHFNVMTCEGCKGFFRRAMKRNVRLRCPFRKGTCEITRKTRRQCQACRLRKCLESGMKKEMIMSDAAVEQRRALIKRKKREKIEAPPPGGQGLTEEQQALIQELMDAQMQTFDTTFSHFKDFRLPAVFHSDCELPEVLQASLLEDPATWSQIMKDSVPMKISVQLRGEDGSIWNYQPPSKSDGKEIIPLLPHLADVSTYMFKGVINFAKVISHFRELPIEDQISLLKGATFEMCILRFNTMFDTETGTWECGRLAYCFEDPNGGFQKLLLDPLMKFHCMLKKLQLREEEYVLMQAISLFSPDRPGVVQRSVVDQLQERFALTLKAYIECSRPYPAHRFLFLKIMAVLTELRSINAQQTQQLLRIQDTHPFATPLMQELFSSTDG
# [5] = qHTS assay for small molecule activators of the human pregnane X receptor (PXR) signaling pathway (AID 720659; call rule not given here; further: 0% is about no effect)
# [6] = at 45.9 µM (top of the series), tumour line B
# [7] = at 45.9 µM (top of the series), tumour line D
# [8] = at 46 µM (top of the series), tumour line A
# [9] = at 46.1 µM (top of the series), tumour line C
# [10] = at 20 µM (top of the series), tumour line C
# [11] = at 21.2 µM (top of the series), tumour line B
# [12] = at 21.2 µM (top of the series), tumour line D
# [13] = at 21.3 µM (top of the series), tumour line A
compound,measurement,setting,value
NS(=O)(=O)c1cc2c(cc1Cl)NCNS2(=O)=O,Potency,[1],inactive
same,"activity, negative = cell killing",[2]; [6],-16.5%
same,"activity, negative = cell killing",[2]; [7],-0.301%
same,"activity, negative = cell killing",[2]; [8],-4.73%
same,"activity, negative = cell killing",[2]; [9],-21.1%
same,Potency,[3],inactive
same,max response,[4],-0.0581% and 1.2%
same,outcome,[5],inactive
NC(=O)NO,Potency,[1],inactive
same,"activity, negative = cell killing",[2]; [6],-13.8%
same,"activity, negative = cell killing",[2]; [7],-5.79%
same,"activity, negative = cell killing",[2]; [8],-19.1%
same,"activity, negative = cell killing",[2]; [9],-11.2%
COc1nc(C)nc(Cl)c1NC1=NCCN1,Potency,[1],inactive
same,"activity, negative = cell killing",[2]; [10],-9.78%
same,"activity, negative = cell killing",[2]; [11],-2.98%
same,"activity, negative = cell killing",[2]; [12],12.8%
same,"activity, negative = cell killing",[2]; [13],-26.5%
same,Potency,[3],inactive
OCCN(CCO)c1nc(N2CCCCC2)c2nc(N(CCO)CCO)nc(N3CCCCC3)c2n1,Potency,[1],inactive
same,"activity, negative = cell killing",[2]; [6],-2.66%
same,"activity, negative = cell killing",[2]; [7],-18.5%
same,"activity, negative = cell killing",[2]; [8],-9.97%
same,"activity, negative = cell killing",[2]; [9],1.47%
same,Potency,[3],inactive
CC1COc2c(N3CCN(C)CC3)c(F)cc3c(=O)c(C(=O)O)cn1c23 (stereo unspecified),Potency,[1],inactive
same,"activity, negative = cell killing",[2]; [6],-12.3%
same,"activity, negative = cell killing",[2]; [7],-0.592%
same,"activity, negative = cell killing",[2]; [8],-24.5%
same,"activity, negative = cell killing",[2]; [9],-10.7%
CN(C)CCOC(c1ccccc1)c1ccccc1,Potency,[1],inactive
same,"activity, negative = cell killing",[2]; [6],0.893%
same,"activity, negative = cell killing",[2]; [7],1.4%
same,"activity, negative = cell killing",[2]; [9],1.73% and -22.4%
same,Potency,[2]; tumour line A,22.4 µM (active) and 12.6 µM (active)
same,max response,[4],2.67%
N[C@@H](Cc1c[nH]c2ccc(O)cc12)C(=O)O,Potency,[1],inactive
same,"activity, negative = cell killing",[2]; [6],-15.2%
same,"activity, negative = cell killing",[2]; [7],-5.01%
same,"activity, negative = cell killing",[2]; [8],-33.5%
same,"activity, negative = cell killing",[2]; [9],-4.77%
same,max response,[4],2.83%
same,outcome,[5],inactive
CS(=O)(=O)Nc1ccc([N+](=O)[O-])cc1Oc1ccccc1,Potency,[1],inactive
same,"activity, negative = cell killing",[2]; [10],19.5%
same,"activity, negative = cell killing",[2]; [11],-19.6%
same,"activity, negative = cell killing",[2]; [12],-29.6%
same,"activity, negative = cell killing",[2]; [13],-28.2%
same,Potency,[3],inactive
CN(C)c1nc(N(C)C)nc(N(C)C)n1,Potency,[1],inactive
same,"activity, negative = cell killing",[2]; [10],0.771%
same,"activity, negative = cell killing",[2]; [11],-14%
same,"activity, negative = cell killing",[2]; [12],-14.3%
same,"activity, negative = cell killing",[2]; [13],-32%
same,Potency,[3],inactive
O=C1Cc2cc(CCN3CCN(c4nsc5ccccc45)CC3)c(Cl)cc2N1,Potency,[1],inactive
same,"activity, negative = cell killing",[2]; [6],-28.8%
same,"activity, negative = cell killing",[2]; [7],-18.4%
same,"activity, negative = cell killing",[2]; [9],-28.3% and -12.6%
same,Potency,[2]; tumour line B,17.8 µM (active)
same,Potency,[2]; tumour line D,12.6 µM (active)
